# Source: PubChem BioAssay
# TIM10 inh = inhibits growth of TIM10 yeast strain. AID 463195. 330,000 compounds, 1.4% hits. inhibition, % at 10 µM. S. cerevisiae TIM10 strain growth, BacTiter-Glo luminescence, 24 h;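 active = inhibition of 40% or more at the single tested concentration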;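 note: wild-type TIM10 isogenic control strain grown at permissive 25 °C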
# tim23-1 inh = tim23-1 yeast growth inhibition | S. cerevisiae tim23-1 growth, BacTiter-Glo luminescence, 24 h | AID 463212 | 330,000 compounds, 1.3% hits | inhibition, % at 20 µM;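 active = growth inhibition of the mutant yeast at or above 50%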;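 note: temperature-sensitive mutant grown at 25 °C; plate controls were DMSO-treated mutant yeast for no effect and medium wells lacking yeast for full effect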
# EBI2 block = antagonists of human EBI2 receptor. P32249. EBI2 beta-arrestin recruitment, luminescence, 7a,25-OHC stimulated. inhibition, % at 5 µM. 360,000 compounds, 0.81% hits. AID 651636; in the data active = inhibition above about 38%;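 note: enzyme fragment complementation signal reports receptor beta-arrestin coupling in cells; 0% = agonist plus DMSO wells and 100% = wells without agonist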
# Target sequence (P32249 whole entry, looked up, the tested form may be a part): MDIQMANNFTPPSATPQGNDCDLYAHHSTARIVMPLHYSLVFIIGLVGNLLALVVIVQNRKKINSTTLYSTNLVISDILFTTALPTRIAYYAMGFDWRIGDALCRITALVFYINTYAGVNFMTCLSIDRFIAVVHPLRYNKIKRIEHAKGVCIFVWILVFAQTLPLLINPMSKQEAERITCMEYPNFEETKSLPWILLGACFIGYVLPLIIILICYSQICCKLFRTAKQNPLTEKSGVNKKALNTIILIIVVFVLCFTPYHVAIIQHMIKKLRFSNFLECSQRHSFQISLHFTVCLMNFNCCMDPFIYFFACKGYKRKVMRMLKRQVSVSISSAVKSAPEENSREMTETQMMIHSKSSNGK
# tim10-1 inh = inhibits growth of tim10-1 mutant yeast; inhibition, % at 20 µM; S. cerevisiae tim10-1 ts strain growth, BacTiter-Glo, 24 h; 330,000 compounds, 2.2% hits;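 active = inhibition of at least 40%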;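 note: mutant grown at 25 °C; 0% = DMSO wells with yeast and 100% = wells holding no yeast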
# PfHsp90 yeast 2 = inhibits growth of yeast expressing Plasmodium falciparum Hsp90; inhibition, % at 9.4 µM; 310,000 compounds, 0.32% hits; S. cerevisiae expressing PfHsp90, BacTiter-Glo ATP, 48 h; yeast lacking PDR1 and PDR3 efflux regulators;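 active = every replicate shows inhibition above about 80%, whatever the replicate mean, limit read from the data; inconclusive = mean inhibition reaches the set limit but some replicate falls short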;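 note: 0% = DMSO neutral controls and 100% = 20 µM radicicol positive controls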
# SKKanGAS inh = blocks kanamycin growth of S. pyogenes SKKanGAS strain | AID 1662 | 300,000 compounds, 1.3% hits | inhibition, % at 7.5 µM | BacTiter-Glo, 6 h;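 active = mean replicate score, as percent of positive control median, at least 50; inconclusive = mean below 50 but one replicate at or above 50; inactive = mean and every replicate below 50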;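 note: strain carries kanamycin resistance gene driven by streptokinase promoter and grows in 40 µg/ml kanamycin; loss of luminescence reflects streptokinase promoter inhibition or plain growth inhibition; 0% = median of DMSO wells and 100% = positive control at its reference dose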
# EBI2 antag conf = EBI2 (human) antagonism, single concentration confirmation; shares compounds with EBI2 block; 2,400 compounds, 29% hits; EBI2 beta-arrestin luminescence, 7a,25-OHC antagonism; inhibition, % at 5 µM; AID 651997;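 active = inhibition of at least 50%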
# EBI2 agonist = activates EBI2, counter-screen for EBI2 antagonists; shares compounds with EBI2 block; 2,400 tested, under 10 active; EBI2-expressing cells, agonist mode, luminescence, 60 min; 0% vehicle, 100% 7α,25-dihydroxycholesterol control; activation, % at 5 µM;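 active = activation of at least 50%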
# bGal counter = beta-galactosidase inhibition counter-screen | shares compounds with EBI2 block | purified beta-galactosidase, luminescent Galacton Star, 15 min | inhibition, % at 5 µM | 2,400 compounds, 1% hits | AID 652176;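 active = replicate-average signal at least 3 plate SD below neutral wells, shown as high inhibition, flagging enzyme-inhibiting false positives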;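 note: 0% = DMSO wells with enzyme and 100% = wells lacking enzyme; higher means stronger loss of beta-gal luminescence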
# Numbers without * were called inactive; u = inconclusive; x = not tested or not shown. Sampled rows, rich in hits. Any-hit rate of the full collection: about 4.7%.
SMILES,TIM10 inh,tim23-1 inh,EBI2 block,tim10-1 inh,PfHsp90 yeast 2,SKKanGAS inh,EBI2 antag conf,EBI2 agonist,bGal counter
CC(C)C(=O)N1CCN(c2ccc(NC(=O)c3cccs3)cc2Cl)CC1,24,34,7,-14,24,-3,x,x,x
CCn1c(=O)cc(C(=O)OC)sc1=Nc1ccc(F)c(F)c1,16,30,51*,20,-16,3,53*,2,6
CN1CCN(C(=O)c2cc3cc(Cl)ccc3[nH]2)CC1,-2,14,56*,9,-9,3,32,1,3
Cc1cccc(NC(=O)C(=O)NCC2CCCO2)c1 (stereo not drawn),12,5,4,15,-24,2,x,x,x
COc1ccc(/C=N/Nc2cc(C)nc(-n3nc(C)cc3C)n2)c(OC)c1,4,2,47*,7,-22,103*,57*,-1,-11
O=c1c2cc(Cl)ccc2nc(-c2ccccc2Cl)n1O,-9,-7,-7,12,0,17,x,x,x
COCC(=O)OCC(=O)N1N=C(c2ccc(Cl)cc2)CC1c1ccco1 (stereo not drawn),26,22,-7,29,x,-2,x,x,x
COc1cccc(CN(C)C(=O)Cc2c[nH]c3ccccc23)c1,-1,7,51*,12,26,13,40,-1,-3
O=C(Nc1c2c(nn1-c1ccccc1)CS(=O)(=O)C2)c1cc2ccccc2o1,5,27,15,24,5,-3,x,x,x
O=C(Cn1nnc(-c2ccccc2)n1)Nc1cccc(S(=O)(=O)N2CCCC2)c1,5,-9,-5,-1,x,-1,x,x,x
CC1=C/C(=N\NC(=S)Nc2cccnc2)CC(C)(C)C1,x,x,39*,x,-5,16,78*,-2,-9
O=C(NNc1ccc(C2CCCCC2)cc1)C(O)(c1ccccc1)c1cccs1 (stereo not drawn),-3,36,41*,30,x,33,36,0,8
C[C@@H](NC(=O)/C(C#N)=C/c1ccc(O)c(O)c1)c1ccccc1,3,21,7,9,-17,x,x,x,x
Cc1ccc2oc(C(=O)N3CCC(N4CCSCC4)CC3)c(C)c2c1,-21,10,71*,29,6,-7,46,2,4
Cc1cc(OCC(=O)N2CCN(c3ccccn3)CC2)cc(C)c1Br,10,40,62*,27,-11,18,65*,1,-2
CCN(CC1COc2ccccc2O1)C(=S)NCCCN(C)C (stereo not drawn),-13,-3,2,-10,-14,-4,x,x,x
COc1ccc(/C=C2\SC(=NCc3ccccc3)NC2=O)cc1,13,16,47*,14,-28,-2,39,2,4
COc1ccc(C(=O)CCC(C)(C)[N+](=O)[O-])cc1,-9,4,0,19,-38,2,x,x,x
O=C1N2CCCc3cccc(c32)C12Nc1ccccc1S2 (stereo not drawn),x,x,-13,x,x,4,x,x,x
O=C(CCCN1C(=O)/C(=C/c2cccs2)SC1=S)NNC(=O)c1ccc(F)cc1,4,11,63*,-1,-16,11,19,-2,-11
Cc1ccc(C(=O)OCC(=O)Nc2ccc3c(c2)OCO3)c(O)c1,-6,-2,3,-22,-5,x,x,x,x
Cc1ccccc1C(=O)Nc1ccc(Br)cn1,-8,21,6,-1,-9,2,x,x,x
CCOC(=O)N1CCN(C(=O)COc2ccc3ccccc3c2Br)CC1,21,37,52*,2,-15,4,24,-1,-7
Cc1cc(C2(c3ccc(O)c(C)c3)C(=O)Nc3ccccc32)ccc1O,11,26,67*,24,-68,19,37,-1,-12
O=C(COc1ccccc1Cl)NCCCNC(=O)c1ccco1,-9,9,3,4,3,-2,x,x,x
